Data taken from PubChem BioAssay AID1159506 (National Center for Advancing Translational Sciences (NCATS), 2015).
In all, about 59,000 sequences were measured (the read-out: median about -0.00055, lowest 2% from about -2 on). Many of the other results were omitted from the sample, so the lowest values are more common in it than they were.

assay: Identification of proteins required for the processing of the EWS-FLI1 nascent transcript; conditions: TC32 Ewing sarcoma NR0B1-luc vs CMV-luc (EWS-FLI1 target promoter against control promoter), 48 h; screened at 20 nM (by protocol);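 further: robust z of luciferase light less the median z of siRNAs with the same seed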
In short: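 Parallel TC32-NR0B1-luc and TC32-CMV-luc reverse transfections with 20 nM siRNA in RPMI-1640/10% FBS, luciferase measured 48 h later. Seed-adjusted z-scores from normalized, z-score-MAD transformed data; AllStars negative and siGL4 controls on each plate.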

In order of falling seed-corrected z-score:
1. UUCUUGUACUGCACCAUCU against PHLDA1  2.51
2. AAAGGAUCUCUCUGUAUUU against SNTN  1.99
3. UAGCUGUCGAACACCCAGG against PDDC1  1.63
4. UUUCGGAAAUCUAGGCUGG against KANSL1  1.62
5. AGAAGGAACAUGCGUGCAG against TTC34  1.38
6. UAUUUGUUUCACCUCACUG against DNAJC8  1.25
7. AUUCUCACCAGACAUCCUG against KRT74  1.12
8. UUCUGGAUGUGGUAGGGCC against ACSBG1  0.963
9. UCGGUUGAAACAUUUGUGG against IPO11  0.941
10. UCAGUUUGCAAUUAGGCAG against LOC113230  0.933
11. AGUGAUGAAAGCAAAGUAG against KCNK16  0.908
12. UGUCUAACAAAUGUGGAGC against ZNF548  0.841
13. UGCUGCAUGACAUCCACCC against SORBS3  0.835
14. UGUUCAACGAGGGUAUAGC against ZNF416  0.828
15. AGAUCUACUAGUUCUUGUG against LRCH1  0.758
16. AUAAAACUCAUCUGAGUCC against CYP11B2  0.754
17. UGUUUUAACUGCUGUAUCC against RP9  0.734
18. UGUAUACAAAGAGACAAUC against TAS2R5  0.728
19. AAAGUAGCAUCGUCUGUCU against GSC  0.704
20. UAUUUACCAGGCUCUGUGG against FAM47A  0.667
21. UGUGUUUAACCAGAGAUCC against RXRG  0.625
22. UCUCUAAAAGGUGUCUUGC against SH3RF2  0.606
23. UUGAUAUAAACUCUGACAC against PDE4D  0.567
24. UUGGAGUUCAGGAUCCUCU against MYO19  0.563
25. UCUUAUUGAAAAUCUCAGC against NR1H4  0.518
26. UCAGGUUUAAGAGGUAUGC against TRAM2  0.485
27. UUUGAGUCUAGUGGGAUAG against SLC22A10  0.479
28. UUUUCUUGCGUUUAUGUGG against C11orf57  0.448
29. UCUUCAUUAGCUUCUUCAC against PLCXD2  0.44
30. UCUGGUGUACAAGUAGUCC against FICD  0.433
31. AGACGUUCCAUUCAUAUCU against RBMY1F  0.399
32. UUCGAUUCAUGAAAUCUCC against GTF3C1  0.399
33. UUACGUUCAACCUUAGAUC against PHLPP1  0.355
34. UGAGAUGAACUGAUCUUGC against OR10W1  0.324
35. UUCCGUUUAAUUUCAACUG against BRCA2  0.32
36. AGGCUGAUGACUCCUAUCC against SSTR3  0.317
37. UUCUGAUCCUGGAUGUUGC against R3HDM1  0.205
38. UUCUCACUCAUGUUGCCUC against ZNF768  0.198
39. UGACCGUUUCGGAUGAUGG against ATP2B4  0.168
40. UACCGGAAAGACAAGAUAG against CRYBG3  0.146
41. UGCAUGACAAACAAAUUCC against GATAD1  0.136
42. UCUCGAACCUGGAGAAUGC against FAM109B  0.134
43. UCAUAGGACCAGUCAAUGC against CPA2  0.13
44. UUCGUAAUAAAGGAUCCAG against NF1  0.124
45. AAUGAAGCAGUUCAUAAGC against ST3GAL6  0.107
46. UAUGCGCAGAUGUUACUCG against PAICS  0.0926
47. AAAGUGGACACCAUAGACC against HGD  0.0682
48. UACCUCUUAAUAAGAUCUG against ATP8A2  0.0625
49. UUUCCGAUAGAUUGACUGC against SMPX  0.0624
50. UUUGUCUCAAGAAUUAUCA against SPTSSA  0.0457
51. UAUGUAACUUUGAUGAGAG against CEACAM22P  0.0194
52. UACCAGCUCACUGACAUGG against OR8B4  0.0124
53. UAAGUACUCUCAACACUGC against PIN4P1  0.00579
54. UCUCCUCAAAGCACCAGCC against LOC653712  -0.019
55. AUACUGGUUAGAAUCAGAC against EVI5  -0.0438
56. AAGAAUUCCAUACAUCUUC against ACKR1  -0.0448
57. UUUAGUUCACCCUGAAUCG against NUP54  -0.0579
58. AAAGCUAACAUAUUGUAGU against MSGN1  -0.0625
59. UUGUAUCCAAAGAUGAUUC against PLXDC2  -0.0677
60. UUGGUAGUAGAUCAUAUGC against STXBP3  -0.0771
61. AAAGCGUAGAAAAUAUCCC against DNAH5  -0.0906
62. UGUGCACUAAUGCGAAUCG against MYO5C  -0.13
63. AAACUUAUACUUCUGGUAC against VBP1  -0.149
64. UAAGUCGAACCUUAUCUCC against AIM2  -0.16
65. UUCUUCUAAAACAUCCUCG against GLE1  -0.174
66. UUUUUAACAGAGGUCUCCA against RAB42P1  -0.18
67. UGUCGAUCUAGGUACUGAC against SART3  -0.192
68. AAUAUGUCGUUGUAAGUGC against ZNF644  -0.209
69. UUUUCGAUCAUCACCACAC against YWHAQ  -0.216
70. AACCAGUUAGAUUAUACGC against ATRNL1  -0.225
71. UCAGUAUGAAGAGCAACAG against MCM2  -0.317
72. AUAAAUGGUGGUUUAAGGU against METTL2B  -0.343
73. AUAGGUACUGCACUGCAGG against GPS2  -0.377
74. UUAGUUCCAUUUCCUACUC against TEX38  -0.404
75. UUGGGAGCGAUAACACGAC against C19orf53  -0.418
76. UACGGUCACUGAUAGUUGG against CYP17A1  -0.42
77. UAUAGAUGCGAAUCCUUUC against C17orf97  -0.421
78. AAGCUUUAUACUUUCCACC against OR7G3  -0.496
79. UAGAGUUCCAGCUAGGGUG against CTRL  -0.507
80. UCAGGUUGAUGAAAUGGGC against PRDM15  -0.519
81. UUUCUCAUCAAAGAACUCC against PPP2R1A  -0.546
82. UGAGCACAGAAAGUGGACC against SNRPD2P1  -0.553
83. ACAUCCUUAAGAAAUAUGG against PLEKHA2  -0.563
84. UCAGCAUAUAGCAGGAUCC against NPR2  -0.565
85. AUUCGAACAACAUUUCUUC against ANOS1  -0.592
86. UCCCGUUCAAUCUCCCACC against RNF113B  -0.595
87. UUAUCUAUCACCCAAGCAG against RTN4IP1  -0.598
88. UUUAAGUCAAAUCUUGUCC against WTIP  -0.633
89. UCUGGUUUUUGUACCCGCC against LOC403323  -0.673
90. AUAGUAAUCAUCCAGAGCA against ARHGEF35  -0.685
91. AAAGCCAGGAGUUCCGCUG against GNG8  -0.7
92. UGUACUGUCAGACUAAUGC against MRGPRX3  -0.749
93. UUUCAAUCUUGUCUGAGGC against COX11  -0.764
94. UAAUUGAGUUUCUAAAGUG against CDKAL1  -0.809
95. UCUGUUACAAUUGUUCCAC against ETF1  -0.812
96. UUUGCUAGAAGCCUUCUUG against DOK6  -0.847
97. UUGAGGUCAAUUUCGGCUG against H2AFY2  -0.937
98. AUCGGUAGCAGUGAACAUG against LPP  -0.942
99. UCUGUUCGAAAGUCAAAGC against SRBD1  -0.955
100. UUCAUUAUGUGGAACAUAC against CYP19A1  -1.02
101. UUUGCUACAGAAUUGCUUG against ANAPC16  -1.17
102. UUUGAUUAAAAGGUCUCUG against PIGX  -1.29
103. UUCACUUUCAGAUCGGGAC against C18orf25  -1.35
104. UGACUAUGAUGUUGAAUCC against OR8A1  -1.35
105. UGUGCAUGCACAGAGAAGC against NFE4  -1.58
106. UAGAAUAAAAUACCGAAUG against SNRPD1  -1.88
107. AGGAGACUCAGCUUGAUCC against SPATA45  -2.01
108. UUUCAUCUCAUCGAGGAAG against LDOC1  -2.02
109. UUGUGGUAGAUCUGGACGC against VASP  -2.15
110. AUCCUUGUACAUGCAGUCC against ELL  -2.16
111. UUUCAUCUCACCUUUAUUG against RPL23P5  -2.17
112. UGAGUUGCAGUCCUCCACG against C9orf173  -2.17
113. ACAGUGGUGAACGUGAUGC against JPX  -2.26
114. AGGGUAGAAAGAGUCGUCC against ANKRD33B  -2.3
115. UCCAGUUGUAGUUCGGCAG against KISS1  -2.32
116. UGUAGCUGAAGAAUAUUCC against ZBTB24  -2.4
117. UUUGAGUAGAGCAGCAUCC against SENP3  -2.41
118. UUGAGUAAGAACUUUAUCC against SMAD1  -2.45
119. UUCAGCAUUACUCUCUGCG against RPL17P39  -2.51
120. AGCUUGUAAACACUUCUGC against RGN  -2.52
121. AAAGCUGCAACUGCCUCCC against C2orf48  -2.61
122. UAUAUUAGCGGUAACGGUG against RPL15P3  -2.66
123. UCUGCUUUGUCUCUCAGCC against FAM92A1  -2.84
124. UCCAUGGUACUUCUUAUGC against TMEM127  -2.9
125. UAAGCAUCCAGUAGGCAGG against XBP1  -3.08
126. AUGGUCUUCACUCUUGUGC against CCR9  -3.14
127. UCGUCUUCGCUUUAUAUCC against EFR3A  -3.4
128. UUUGUAGCAAGGAAUACAG against OR7A5  -3.5
129. UCCAGUUGCACUUCUGUCC against CGREF1  -3.65
130. UCCUUGUCGACAACGAGUG against GAPVD1  -3.68
131. ACAGUUAUUCUGUCCAUCG against LDLRAD3  -6.33
132. UUGAUUCUCGGGUCUUUGG against FAM71F2  -12.6
133. UGAUGCACGAGAAGAAGCC against KCNK3  -13.5
